Activity calls are given as the source filed them. Rule for the calls: active = hit-call score of the fitted dose curve at least 0.9, where 1 is the maximum; inactive = score below 0.9.
Columns and labels:
[1] = APR_HepG2_NuclearSize_72hr: Apredica 72-hour HepG2 Assay for Nuclear Size (AID 2282925); conditions: high-content imaging, actives raise or lower the signal
Procedure, shortened: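 HepG2 cells were exposed to compounds at ten concentrations from 0.39 to 200 uM (duplicate, 0.5% DMSO final) for 72 hr. After fixation in 3.7% formaldehyde, nuclei were stained with Hoechst 33342 (2 ug/mL) and imaged at 20x.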

[2] = ATG_CRE_CIS: Attagene CIS-FACTORIAL HepG2 Assay for human cAMP Responsive Element (CRE) binding protein 3 (AID 2282926); conditions: HepG2 CRE cis-reporter, Attagene multiplexed mRNA; actives raise or lower the signal
Procedure, shortened: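 Transfected HepG2 were treated for 24 hours, then RNA was extracted and reporter cDNA amplified with sequence-specific primers. Labelled fragments were separated by capillary electrophoresis, and the CRE signal was fitted bidirectionally with DMSO as baseline.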

[3] = target: CCAAT/enhancer-binding protein beta (Homo sapiens) (UniProt P17676); assay: ATG_C_EBP_CIS: Attagene CIS-FACTORIAL HepG2 Assay for human CCAAT/Enhancer Binding Protein (C/EBP) beta (AID 2282927); conditions: HepG2 Attagene cis-factorial transcription factor reporter; actives raise or lower the signal
CCAAT/enhancer-binding protein beta (Homo sapiens), sequence (P17676 whole entry, looked up): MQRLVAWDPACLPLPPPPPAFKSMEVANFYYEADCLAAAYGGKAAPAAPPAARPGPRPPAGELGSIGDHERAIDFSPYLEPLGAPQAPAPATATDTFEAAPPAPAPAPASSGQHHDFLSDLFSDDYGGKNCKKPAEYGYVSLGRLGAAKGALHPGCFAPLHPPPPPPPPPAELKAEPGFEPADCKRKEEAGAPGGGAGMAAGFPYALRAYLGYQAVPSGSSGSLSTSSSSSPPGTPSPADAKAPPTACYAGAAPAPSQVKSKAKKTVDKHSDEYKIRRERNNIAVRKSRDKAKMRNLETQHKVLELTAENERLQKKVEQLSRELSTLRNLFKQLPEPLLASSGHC
Procedure, shortened: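 Following a 24 h incubation with test chemical, transfected HepG2 cells yielded RNA whose reporter transcripts were quantified by RT-PCR and fluorescent capillary electrophoresis, with DMSO serving as baseline for bidirectional fitting.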

[4] = ATG_CMV_CIS: Attagene CIS-FACTORIAL HepG2 Assay for human CMV (Internal Marker) (AID 2282928); conditions: HepG2 CMV promoter reporter, transcription factor profiling; actives raise or lower the signal;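 note: endpoint acts as a background internal control marker rather than a target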
Procedure, shortened: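 CMV internal-marker background readout in transiently transfected HepG2 cells bearing cis-regulated reporter units. Reporter mRNA is measured 24 h after dosing by RT-PCR and capillary electrophoresis, with bidirectional fitting against DMSO.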

[5] = ATG_DR4_LXR_CIS: Attagene CIS-FACTORIAL HepG2 Assay for human Liver X Receptor (LXR), DR4 submotif (AID 2282929); conditions: HepG2 Attagene DR4 cis-reporter, mRNA transcription; actives raise or lower the signal
Procedure, shortened: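 Cells were transfected with multiple reporter transcription units, exposed to chemicals for 24 hours, then lysed for RNA. Reporter mRNA induction was measured by RT-PCR with capillary electrophoresis detection and fitted in both directions relative to DMSO.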

[6] = target: Aryl hydrocarbon receptor (Homo sapiens) (UniProt P35869); assay: ATG_Ahr_CIS: Attagene CIS-FACTORIAL HepG2 Assay for human Aryl Hydrocarbon Receptor (Ahr) (AID 2282930); conditions: HepG2 AhR cis-factorial reporter transcription; actives raise or lower the signal
Aryl hydrocarbon receptor (Homo sapiens), sequence (P35869 whole entry, looked up): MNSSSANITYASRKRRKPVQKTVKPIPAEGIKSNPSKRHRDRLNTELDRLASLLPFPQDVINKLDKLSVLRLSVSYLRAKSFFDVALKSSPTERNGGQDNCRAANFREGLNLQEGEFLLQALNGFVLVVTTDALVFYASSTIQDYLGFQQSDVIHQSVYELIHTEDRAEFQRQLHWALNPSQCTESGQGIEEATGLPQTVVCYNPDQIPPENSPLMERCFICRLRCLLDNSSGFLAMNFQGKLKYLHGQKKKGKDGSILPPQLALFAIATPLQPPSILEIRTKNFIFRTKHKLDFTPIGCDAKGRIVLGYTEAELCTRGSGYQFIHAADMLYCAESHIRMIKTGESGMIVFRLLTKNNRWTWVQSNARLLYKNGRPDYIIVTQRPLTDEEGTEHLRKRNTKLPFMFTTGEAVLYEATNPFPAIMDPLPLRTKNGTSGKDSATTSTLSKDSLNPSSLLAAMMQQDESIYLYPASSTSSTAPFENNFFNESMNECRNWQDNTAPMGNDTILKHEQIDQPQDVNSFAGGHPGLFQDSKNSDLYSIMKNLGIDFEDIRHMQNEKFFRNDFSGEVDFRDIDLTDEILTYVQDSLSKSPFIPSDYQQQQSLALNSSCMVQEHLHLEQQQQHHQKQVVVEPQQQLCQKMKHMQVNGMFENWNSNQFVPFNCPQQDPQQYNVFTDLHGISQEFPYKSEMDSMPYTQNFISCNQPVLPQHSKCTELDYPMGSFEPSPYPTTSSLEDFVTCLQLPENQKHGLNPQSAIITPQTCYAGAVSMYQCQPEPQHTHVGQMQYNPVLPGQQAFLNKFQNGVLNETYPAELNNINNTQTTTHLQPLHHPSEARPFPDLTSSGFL
Procedure, shortened: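 Values derive from bidirectional fitting against DMSO negative control. Underlying signal: cis-element reporter mRNA in transiently transfected HepG2, harvested 24 h post-dose and measured by RT-PCR plus capillary electrophoresis.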

[7] = ATG_AP_1_CIS: Attagene CIS-FACTORIAL HepG2 Assay for human Activator Protein 1 (AP-1) (AID 2282931); conditions: HepG2 Attagene cis-factorial AP-1 reporter mRNA; actives raise or lower the signal
Procedure, shortened: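 Endogenous transcription-factor activity in human HepG2 liver cells is read through a cis-promoter reporter transcript, sampled 24 h after dosing. Detection uses RT-PCR with capillary electrophoresis; values come from bidirectional fitting relative to DMSO.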

[8] = ATG_AP_2_CIS: Attagene CIS-FACTORIAL HepG2 Assay for human Activator Protein 2 (AP-2) (AID 2282932); conditions: HepG2 AP-2 cis-reporter, Attagene transcription factor profiling; actives raise or lower the signal
Procedure, shortened: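 HepG2 cells were transiently transfected with multiple cis-promoter reporter transcription units and dosed for 24 h. Reporter mRNA was measured by RT-PCR with capillary electrophoresis fluorescence; bidirectional fits relative to DMSO baseline.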

[9] = ATG_BRE_CIS: Attagene CIS-FACTORIAL HepG2 Assay for human Bone Morphogenetic Protein (BMP) Response Element (BRE) (AID 2282933); conditions: HepG2 BMP response element reporter, Attagene transcription factor profiling; actives raise or lower the signal
Procedure, shortened: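 A HepG2 multiplex reporter system measured inducible reporter mRNA 24 h post-dosing. Detection: RT-PCR, 6-FAM primer extension, HpaI digestion, capillary electrophoresis. Activity fitted bidirectionally relative to DMSO.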

[10] = target: Transcription factor E2F1 (Homo sapiens) (UniProt Q01094); assay: ATG_E2F_CIS: Attagene CIS-FACTORIAL HepG2 Assay for human E2F Transcription Factor 1 (AID 2282935); conditions: HepG2 Attagene cis-reporter, E2F reporter RNA transcripts; actives raise or lower the signal
Transcription factor E2F1 (Homo sapiens), sequence (Q01094 whole entry, looked up): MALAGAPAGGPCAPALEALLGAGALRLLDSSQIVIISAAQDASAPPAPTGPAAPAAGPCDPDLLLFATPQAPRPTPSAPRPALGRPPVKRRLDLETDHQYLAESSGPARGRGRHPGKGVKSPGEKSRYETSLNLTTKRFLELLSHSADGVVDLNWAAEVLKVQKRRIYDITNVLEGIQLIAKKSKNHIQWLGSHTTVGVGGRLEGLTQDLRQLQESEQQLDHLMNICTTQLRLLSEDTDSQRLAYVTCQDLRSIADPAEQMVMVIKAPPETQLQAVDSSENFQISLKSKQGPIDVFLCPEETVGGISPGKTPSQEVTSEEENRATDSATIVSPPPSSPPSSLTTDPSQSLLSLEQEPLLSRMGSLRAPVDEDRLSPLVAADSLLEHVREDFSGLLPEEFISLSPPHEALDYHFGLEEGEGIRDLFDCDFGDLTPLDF
Procedure, shortened: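 HepG2 cells transiently transfected with multiplexed cis-element reporter units, dosed for 24 h. Reporter mRNA measured by RT-PCR, 6-FAM primer-extension labeling, HpaI digestion and capillary electrophoresis; bidirectional fit versus DMSO baseline.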

[11] = ATG_E_Box_CIS: Attagene CIS-FACTORIAL HepG2 Assay for human Enhancer Box (E-box) (AID 2282936); conditions: HepG2 E-box cis-reporter transcription, actives raise or lower the signal
Procedure, shortened: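 HepG2 cells transiently transfected with multiplexed cis-element reporter units sensing endogenous transcription factor activity; 24 h compound exposure. Reporter mRNA measured by RT-PCR, 6-FAM primer extension, HpaI digestion and capillary electrophoresis; bidirectional fit versus DMSO.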

[12] = ATG_M_61_CIS: Attagene CIS-FACTORIAL HepG2 Assay for M61 Transcription Factor (Internal Marker) (AID 2282937); conditions: HepG2 Attagene CIS-FACTORIAL M61 internal marker reporter; actives raise or lower the signal
Procedure, shortened: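 Cells were transfected with reporter units under cis-regulatory promoters, treated with chemicals for 24 h, then lysed for RNA. Reporter transcripts were quantified by RT-PCR and capillary electrophoresis, and activity was fitted bidirectionally against DMSO.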

[13] = ATG_M_19_CIS: Attagene CIS-FACTORIAL HepG2 Assay for M19 Transcription Factor (Internal Marker) (AID 2282939); conditions: HepG2 Attagene CIS-FACTORIAL M19 internal marker reporter; actives raise or lower the signal
Procedure, shortened: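 Chemical-treated HepG2 (24 h) with MRTU constructs; reporter transcripts detected by fluorescent RT-PCR fragment analysis on capillary electrophoresis. Internal background marker, DMSO as baseline.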

[14] = ATG_ERE_CIS: Attagene CIS-FACTORIAL HepG2 Assay for Estrogen Response Element (ERE) (AID 2282940); conditions: HepG2 ERE cis-reporter, Attagene RNA transcript; actives raise or lower the signal
Procedure, shortened: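 Human liver cells (HepG2) bearing transiently transfected, promoter-regulated reporter units were exposed 24 h. Reporter mRNA induction was detected by capillary electrophoresis of labelled RT-PCR products and fitted bidirectionally to DMSO.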

[15] = ATG_Ets_CIS: Attagene CIS-FACTORIAL HepG2 Assay for human Erythroblast Transformation Specific (ETS) (AID 2282941); conditions: HepG2 ETS cis-reporter transcription, actives raise or lower the signal
Procedure, shortened: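 HepG2 cells transfected with multiple cis-regulated reporter units measuring endogenous ETS-driven transcription, 24 h after dosing. Reporter mRNA quantified by RT-PCR with capillary electrophoresis; bidirectional fit relative to DMSO.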

[16] = target: Hepatocyte nuclear factor 3-beta (Homo sapiens) (UniProt Q9Y261); assay: ATG_FoxA2_CIS: Attagene CIS-FACTORIAL HepG2 Assay for human Forkhead box A2 (FOXA2) (AID 2282942); conditions: HepG2 cis-reporter transcription factor activity, 24 h; actives raise or lower the signal
Hepatocyte nuclear factor 3-beta (Homo sapiens), sequence (Q9Y261 whole entry, looked up): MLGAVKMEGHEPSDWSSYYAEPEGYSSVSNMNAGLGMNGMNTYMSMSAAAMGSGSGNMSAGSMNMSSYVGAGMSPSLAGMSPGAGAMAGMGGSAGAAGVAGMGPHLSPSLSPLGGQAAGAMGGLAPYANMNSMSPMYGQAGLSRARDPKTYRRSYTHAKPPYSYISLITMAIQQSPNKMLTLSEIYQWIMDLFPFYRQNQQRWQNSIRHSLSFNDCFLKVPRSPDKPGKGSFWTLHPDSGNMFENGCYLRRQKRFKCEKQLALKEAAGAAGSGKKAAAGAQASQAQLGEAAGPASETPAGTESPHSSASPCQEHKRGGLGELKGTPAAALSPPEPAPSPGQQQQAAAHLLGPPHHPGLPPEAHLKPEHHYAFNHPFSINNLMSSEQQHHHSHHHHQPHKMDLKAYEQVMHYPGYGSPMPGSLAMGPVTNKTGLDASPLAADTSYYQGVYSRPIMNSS
Procedure, shortened: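 Endogenous transcription factor activity was read in HepG2 cells carrying transiently transfected cis-promoter reporter units. After 24 h dosing, reporter mRNA was quantified by RT-PCR and capillary electrophoresis, and values fitted bidirectionally versus DMSO.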

[17] = ATG_FoxO_CIS: Attagene CIS-FACTORIAL HepG2 Assay for human Forkhead box O (FoxO) (AID 2282943); conditions: HepG2 Attagene cis-reporter, FoxO element, mRNA; actives raise or lower the signal
Procedure, shortened: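 Values reflect reporter mRNA induction or loss in HepG2 cells 24 h post-dosing, fitted bidirectionally with DMSO as negative control and baseline. Detection used RT-PCR and fluorescence capillary electrophoresis.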

[18] = ATG_GATA_CIS: Attagene CIS-FACTORIAL HepG2 Assay for human GATA Binding Protein (AID 2282944); conditions: HepG2 GATA cis-element reporter, Attagene multiplex mRNA; actives raise or lower the signal
Procedure, shortened: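 Transfected cis-reporter HepG2 cells were treated with chemicals for 24 hours. Total RNA was then converted to cDNA, amplified with reporter-specific primers and analysed by fluorescent capillary electrophoresis, using DMSO-treated wells as baseline.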

[19] = ATG_EGR_CIS: Attagene CIS-FACTORIAL HepG2 Assay for human Early Growth Response 1 (EGR1) (AID 2282938); conditions: HepG2 Attagene CIS-FACTORIAL EGR reporter mRNA; actives raise or lower the signal
Procedure, shortened: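 Endogenous TF activity in HepG2 liver cells was gauged through cis-promoter reporter constructs transiently transfected. After 24 h dosing, reporter mRNA was quantified by RT-PCR and capillary electrophoresis, and curves fitted in both directions versus DMSO.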

[20] = target: Retinoic acid receptor alpha (Homo sapiens) (UniProt P10276); assay: ATG_DR5_RAR_CIS: Attagene CIS-FACTORIAL HepG2 Assay for human Retinoic Acid Receptor Alpha (RARE), DR5 submotif (AID 2282934); conditions: HepG2 Attagene cis-factorial RARE DR5 reporter, mRNA; actives raise or lower the signal
Retinoic acid receptor alpha (Homo sapiens), sequence (P10276 whole entry, looked up): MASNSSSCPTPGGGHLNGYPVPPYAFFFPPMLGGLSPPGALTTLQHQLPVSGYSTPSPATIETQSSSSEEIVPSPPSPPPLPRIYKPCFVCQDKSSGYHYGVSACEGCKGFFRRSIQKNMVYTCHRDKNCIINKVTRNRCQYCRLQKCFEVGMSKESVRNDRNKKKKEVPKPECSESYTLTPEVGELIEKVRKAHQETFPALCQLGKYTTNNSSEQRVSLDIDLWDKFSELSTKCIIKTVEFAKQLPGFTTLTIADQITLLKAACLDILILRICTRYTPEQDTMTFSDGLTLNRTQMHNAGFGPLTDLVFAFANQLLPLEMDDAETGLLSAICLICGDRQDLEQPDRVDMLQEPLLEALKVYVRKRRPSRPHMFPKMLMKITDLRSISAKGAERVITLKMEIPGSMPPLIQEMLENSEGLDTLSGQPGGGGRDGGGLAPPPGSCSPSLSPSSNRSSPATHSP
Procedure, shortened: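 Endpoint fitted in both directions relative to DMSO as negative control. It reflects DR5 cis-element reporter mRNA induction in transiently transfected HepG2 cells, measured 24 h after dosing through RT-PCR and fluorescent capillary electrophoresis.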

Measured: AC50

OC(Cn1cncn1)(Cn1cncn1)c1ccc(F)cc1F
not listed: [19] | [20]
inactive: all other assays above

O=C(O)[C@H](O)[C@@H](O)C(=O)O
not listed: [15] | [20]
inactive: all other assays above

Cn1c(=O)c2[nH]cnc2n(C)c1=O
not listed: [15] | [20]
inactive: all other assays above

CCCCCOC(C)=O
not listed: [15]
inactive: all other assays above

NNC(=O)c1ccncc1
active: [14] 26.6 µM
not listed: [15] | [20]
inactive: all other assays above

CCc1ccc(O)c(C(C)(C)C)c1
active: [4] 43 µM | [7] 43.7 µM
not listed: [19] | [20]
inactive: all other assays above

O=c1[nH]cnc2c1ncn2[C@H]1CC[C@@H](CO)O1
not listed: [15]
inactive: all other assays above

Reference: PubChem BioAssay (EPA / NIEHS)
